The values below come from PubChem BioAssay (NCATS).

Molecules are shown by their SMILES. Results filed as inconclusive are left out. The source made the active and inactive calls. Unless noted, the call rests on the fitted dose curve; in most records, active means well fitted curve in the direction sought with a large enough effect; inconclusive means small, poorly fitted or top-dose-only effect, or another doubt; inactive means no such curve, though single readings can be large; an effect the other way counts as inactive or inconclusive.

Assay [1] has as its target Lysosomal acid glucosylceramidase (Homo sapiens) (UniProt P04062). Nature of the assay: Glucocerebrosidase-p2 (AID 348; in the data active means potency below about 10 µM; further: potency means the concentration at half of the fitted maximal effect). Particulars: purified GBA, blue fluorogenic substrate, 40 min. The method in brief: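 Normal human glucocerebrosidase (0.2 nM) with blue fluorogenic substrate (80 uM final) in citrate/phosphate pH 5.9 with 10mM sodium taurocholate, 0.01% tween-20; 40 min RT, NaOH/glycine stop; fluorescence Ex 365/Em 440; AC50 from a titration from 0.6 nM upwards.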

Assay [2] is described as follows: AP1 Signaling Pathway (AID 357; active means well fitted curve in either direction with a large enough effect, not every such curve was filed as active;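 further: ME-180 reporter cells stimulated with EGF at its EC50 level; on the % scale 0 is the no-effect control and ±100 the full control effect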). The conditions noted are these: ME-180 AP-1-bla reporter, EGF-induced, beta-lactamase ratio, 5 h; at 7.69 µM (top of the series) unless noted. The method in brief:
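In this screen, ME-180 cells in Opti-MEM with 0.5% dialyzed FBS received EC50 EGF and compound titrations for 5 h. AP-1 reporter beta-lactamase was detected via CCF4 ratio, giving AC50 for positive and negative modulators.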

Assay [3] in a line: NFAT Signaling Pathway (AID 444; active means well fitted curve in either direction with a large enough effect, not every such curve was filed as active;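 further: carbachol stimulus at about its EC50 of 1 µM final; on the % scale 0 is the no-effect control and ±100 the full control effect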). Particulars: Jurkat NFAT-bla M1, carbachol, beta-lactamase ratio, 5 h; at 7.69 µM (top of the series) unless noted. The method in brief:
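Jurkat cells with NFAT-driven β-lactamase reporter and co-expressed M1 receptor, stimulated with carbachol (final 1 uM, ~EC50), compound titration, 5 h at 37 °C. CCF4 loaded 1 h at RT; 460/530 nm ratio gave %activity and AC50.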

Assay [4] in a line: Stat Signaling Pathway (AID 446; active means well fitted curve in either direction with a large enough effect, not every such curve was filed as active;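 further: ME-180 cervical cancer cells given 40 pM IL-6 alongside compound; SIE-controlled beta-lactamase reporter measured as 460/530 nm FRET emission ratio; on the % scale 0 is the no-effect control and ±100 the full control effect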). Particulars: ME-180 (cervical carcinoma) SIE beta-lactamase reporter, IL-6 stimulated, 5 h; at 7.69 µM (top of the series) unless noted. The method in brief:
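Normalization used AC90 stimulation (300 pM IL-6) and AC90 inhibition (125 nM pan-JAK inhibitor at 40 pM IL-6). The underlying signal is SIE-driven beta-lactamase in ME-180 cells after 5 h IL-6 exposure with compound.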

Assay [5] deals with Glucocorticoid receptor (Homo sapiens) (UniProt P04150). Nature of the assay: GR-GFP Redistribution (AID 450;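 active means compounds whose dose series gives a full or clear partial fitted curve of increased nuclear translocation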; further: potency means the concentration at half of the fitted maximal effect). Particulars: U2OS GR-GFP nuclear translocation, laser cytometry, 2 h.
Sequence of Glucocorticoid receptor (Homo sapiens) (P04150 whole entry, looked up): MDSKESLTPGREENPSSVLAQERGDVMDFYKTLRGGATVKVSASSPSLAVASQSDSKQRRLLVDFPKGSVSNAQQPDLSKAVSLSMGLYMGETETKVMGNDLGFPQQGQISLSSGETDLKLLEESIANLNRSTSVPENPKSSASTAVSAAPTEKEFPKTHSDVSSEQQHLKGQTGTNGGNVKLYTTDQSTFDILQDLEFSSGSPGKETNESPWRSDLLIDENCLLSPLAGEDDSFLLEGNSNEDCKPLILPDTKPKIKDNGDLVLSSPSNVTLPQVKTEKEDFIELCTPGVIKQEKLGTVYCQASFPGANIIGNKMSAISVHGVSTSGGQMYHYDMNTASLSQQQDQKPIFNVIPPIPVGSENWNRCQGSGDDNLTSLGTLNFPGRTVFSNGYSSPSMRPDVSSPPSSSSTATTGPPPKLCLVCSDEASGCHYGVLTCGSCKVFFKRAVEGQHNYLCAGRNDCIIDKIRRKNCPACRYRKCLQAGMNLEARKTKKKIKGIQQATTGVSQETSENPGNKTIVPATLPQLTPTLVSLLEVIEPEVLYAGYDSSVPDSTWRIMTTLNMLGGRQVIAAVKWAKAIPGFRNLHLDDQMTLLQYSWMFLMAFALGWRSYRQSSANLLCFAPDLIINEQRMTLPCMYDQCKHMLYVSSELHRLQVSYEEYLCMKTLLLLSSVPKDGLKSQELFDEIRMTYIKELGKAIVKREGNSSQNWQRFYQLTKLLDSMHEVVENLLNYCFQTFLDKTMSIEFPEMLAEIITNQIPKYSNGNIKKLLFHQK
Assay [6] shares this target. Nature of the assay: GR-EFC Redistribution (AID 451; calls by dose curve; further: potency means the concentration at half of the fitted maximal effect). Particulars: CHO-K1 GR-EFC translocation, beta-gal luminescence, 2 h. The method in brief:
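CHO-K1 cells expressing nuclear EA and GR-ED fragments of b-gal; compounds titrated up to 46 uM final, 2 h at 37 C. GR nuclear translocation read as complemented b-gal luminescence after 1 h RT detection.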

Assay [7] concerns the target Mitogen-activated protein kinase 10 (Mus musculus) (UniProt Q61831). Nature of the assay: JNK3 AlphaScreen Assay (AID 530; active means well fitted curve in either direction with a large enough effect, not every such curve was filed as active;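 further: kinase came from lysate of stimulated human HepG2 cells; signal reports phosphorylation of biotinylated GST-cJun 1-79 at Ser73 with 10 µM ATP; on the % scale 0 is the no-effect control and ±100 the full control effect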). Particulars: JNK3 lysate, c-Jun phosphorylation; series mostly up to 57.1 µM. In a few lines:
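HepG2 lysate (IL-1b/TNFa pre-activated) + biotin-GST-cJun 1-79 + anti-pSer73 cJun; cpd titration, 15 min RT; ATP 10 uM start; Tris pH 7.6, MgCl2, DTT, vanadate; beads in EDTA buffer; AlphaScreen.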

Assay [8] can be described thus: qHTS Assay for Lipid Storage Modulators (AID 1519; calls by dose curve). Particulars: Drosophila S3 cells, BODIPY lipid droplet/cell ratio, laser cytometry, cells loaded with oleic acid; for activity change, negative = inhibition: at 57.5 µM (top of the series). The method in brief:
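Cells seeded at 5,000 per well were treated with compounds over a concentration series and loaded with oleic acid (400 uM, as added). Lipid droplet fluorescence (488 nm excitation, 500-530 nm channel) was read by laser-scanning cytometry and normalized to 20 uM Triacsin C.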

Assay [9] deals with Dual specificity protein kinase CLK4 (Homo sapiens) (UniProt Q9HAZ1). Nature of the assay: qHTS Assay for Inhibitors of CDC-like Kinase 4 (Kinase-Glo Assay) (AID 1770). Further: potency means the concentration at half of the fitted maximal effect; nearly all actives have a fitted effect of over 65% in size. Particulars: recombinant Clk4, Kinase-Glo ATP depletion luminescence; series mostly up to 66.7 µM. The method in brief: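 Substrate mix (RS peptide 100 uM, ATP 1 uM) dispensed, compound pinned in, then Clk4 added to 25 nM final. Incubated 4.5 h at RT; Kinase-Glo reagent added, luminescence read after 5 min.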
Sequence of Dual specificity protein kinase CLK4 (Homo sapiens) (Q9HAZ1 whole entry, looked up): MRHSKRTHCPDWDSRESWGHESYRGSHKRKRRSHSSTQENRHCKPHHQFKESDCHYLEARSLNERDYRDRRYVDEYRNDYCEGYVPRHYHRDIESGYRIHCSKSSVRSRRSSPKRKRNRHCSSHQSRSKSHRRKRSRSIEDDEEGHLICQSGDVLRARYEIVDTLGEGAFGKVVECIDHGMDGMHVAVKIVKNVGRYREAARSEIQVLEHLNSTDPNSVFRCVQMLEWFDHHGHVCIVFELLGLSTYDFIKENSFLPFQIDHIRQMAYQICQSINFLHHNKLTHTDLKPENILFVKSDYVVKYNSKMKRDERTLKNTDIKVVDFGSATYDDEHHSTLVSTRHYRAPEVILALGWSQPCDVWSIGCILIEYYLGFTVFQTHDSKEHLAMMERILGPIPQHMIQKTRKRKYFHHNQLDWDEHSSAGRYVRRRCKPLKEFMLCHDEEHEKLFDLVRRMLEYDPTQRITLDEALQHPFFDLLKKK

Assay [10] has the same target. Nature of the assay: qHTS Assay for Inhibitors of CDC-like Kinase 4 (ADP-Glo Assay) (AID 1771). Further: potency means the concentration at half of the fitted maximal effect; nearly all actives have a fitted effect of over 70% in size. Particulars: recombinant CLK4, ADP-Glo luminescence; series mostly up to 80 µM. The method in brief:
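25 nM Clk4, 100 uM RS peptide, 1 uM ATP (final); 2 mM MgCl2, 0.5 mM EGTA, 2.5 mM DTT, 0.01% Triton X-100; 1 hr RT. ADP-Glo readout: ATP depletion 45 min, conversion/luciferase 30 min, luminescence.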

For assay [11] the target is unchanged. Nature of the assay: qHTS Assay for Inhibitors of CDC-like Kinase 4 (ADP-FP Assay) (AID 1795). Further: potency means the concentration at half of the fitted maximal effect; nearly all actives have a fitted effect of over 60% in size. Particulars: Transcreener ADP fluorescence polarization; series mostly up to 50 µM. The method in brief:
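Clk4 6.25 nM; RS peptide 100 uM; ATP 1 uM; 25 mM Tris pH 7.5, 10 mM MgCl2; 1 h reaction. ADP detected via antibody/orange tracer FP displacement; TG003 positive control.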

In assay [12] the target is Ubiquitin carboxyl-terminal hydrolase 1 (Homo sapiens) (UniProt O94782). Nature of the assay: Inhibitors of USP1/UAF1: Pilot qHTS (AID 504865).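 Further: rhodamine fluorescence freed from ubiquitin-rhodamine substrate followed over time; top concentration of the series differs between compounds; on the % scale 0 is the no-effect control and ±100 the full control effect; nearly all actives have a fitted effect of over 35% in size.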 The conditions noted are these: purified USP1/UAF1, Ub-rhodamine cleavage fluorescence; series mostly up to 54.9 µM. The method in brief:
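In 50mM HEPES pH 7.8 containing 0.5mM EDTA, 1mM TCEP, 0.1 mg/ml BSA and 0.01% Tween-20, 1nM USP1/UAF1 is exposed to compound for 15 min, then Ub-Rho (150nM final) is added and fluorescence is read over time.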

Assay [13] deals with Rap guanine nucleotide exchange factor 3 (Homo sapiens) (UniProt O95398). Nature of the assay: Confirmatory qHTS for agonist of cAMP-regulated guanine nucleotide exchange factor 3 (EPAC1) (AID 1645881). Further: nearly all actives have a fitted effect of over 75% in size. Further: potency means the concentration at half of the fitted maximal effect.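 On activation: EPAC1 catalysed release of BODIPY-GDP from Rap1B seen as fluorescence loss; 100% = effect of cAMP agonist control.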 Particulars: EPAC1 Rap1B BODIPY-GDP exchange fluorescence; series mostly up to 154 µM.
Sequence of Rap guanine nucleotide exchange factor 3 (Homo sapiens) (O95398 whole entry, looked up): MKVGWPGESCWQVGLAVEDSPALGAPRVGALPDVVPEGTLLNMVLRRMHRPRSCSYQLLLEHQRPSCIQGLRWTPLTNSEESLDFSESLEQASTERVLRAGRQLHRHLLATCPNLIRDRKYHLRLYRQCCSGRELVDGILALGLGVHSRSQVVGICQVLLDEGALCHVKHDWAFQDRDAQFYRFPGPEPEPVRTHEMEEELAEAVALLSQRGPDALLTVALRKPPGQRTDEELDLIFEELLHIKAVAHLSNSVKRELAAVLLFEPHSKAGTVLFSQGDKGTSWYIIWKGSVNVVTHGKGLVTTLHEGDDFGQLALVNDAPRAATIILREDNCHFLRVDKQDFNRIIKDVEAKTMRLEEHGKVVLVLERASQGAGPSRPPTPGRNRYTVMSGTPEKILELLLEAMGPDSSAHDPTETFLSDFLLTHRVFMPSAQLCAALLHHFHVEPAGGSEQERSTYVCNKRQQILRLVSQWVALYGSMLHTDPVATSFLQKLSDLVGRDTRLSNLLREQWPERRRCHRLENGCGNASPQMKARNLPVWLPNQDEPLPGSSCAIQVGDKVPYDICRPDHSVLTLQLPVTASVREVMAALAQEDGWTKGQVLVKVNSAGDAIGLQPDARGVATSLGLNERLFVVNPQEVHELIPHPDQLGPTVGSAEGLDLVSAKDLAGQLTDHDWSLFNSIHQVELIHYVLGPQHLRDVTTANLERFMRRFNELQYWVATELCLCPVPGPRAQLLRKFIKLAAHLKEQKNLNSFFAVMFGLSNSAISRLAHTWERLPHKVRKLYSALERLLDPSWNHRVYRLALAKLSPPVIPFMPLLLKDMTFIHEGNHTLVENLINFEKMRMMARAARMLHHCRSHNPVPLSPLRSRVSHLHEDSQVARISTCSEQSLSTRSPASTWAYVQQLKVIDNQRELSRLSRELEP
The target of assay [14] is Rap guanine nucleotide exchange factor 4 (Homo sapiens) (UniProt Q8WZA2). Nature of the assay: Confirmatory qHTS for agonist of cAMP-regulated guanine nucleotide exchange factor 4 (EPAC2) (AID 1645884).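 Further: nucleotide exchange releases bodipy-GDP from Rap1 and this lowers its fluorescence; nearly all actives have a fitted effect of over 65% in size.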 Further: potency means the concentration at half of the fitted maximal effect. The conditions noted are these: EPAC2 GEF activity, Rap1B-BODIPY-GDP fluorescence; series mostly up to 154 µM.
Sequence of Rap guanine nucleotide exchange factor 4 (Homo sapiens) (Q8WZA2 whole entry, looked up): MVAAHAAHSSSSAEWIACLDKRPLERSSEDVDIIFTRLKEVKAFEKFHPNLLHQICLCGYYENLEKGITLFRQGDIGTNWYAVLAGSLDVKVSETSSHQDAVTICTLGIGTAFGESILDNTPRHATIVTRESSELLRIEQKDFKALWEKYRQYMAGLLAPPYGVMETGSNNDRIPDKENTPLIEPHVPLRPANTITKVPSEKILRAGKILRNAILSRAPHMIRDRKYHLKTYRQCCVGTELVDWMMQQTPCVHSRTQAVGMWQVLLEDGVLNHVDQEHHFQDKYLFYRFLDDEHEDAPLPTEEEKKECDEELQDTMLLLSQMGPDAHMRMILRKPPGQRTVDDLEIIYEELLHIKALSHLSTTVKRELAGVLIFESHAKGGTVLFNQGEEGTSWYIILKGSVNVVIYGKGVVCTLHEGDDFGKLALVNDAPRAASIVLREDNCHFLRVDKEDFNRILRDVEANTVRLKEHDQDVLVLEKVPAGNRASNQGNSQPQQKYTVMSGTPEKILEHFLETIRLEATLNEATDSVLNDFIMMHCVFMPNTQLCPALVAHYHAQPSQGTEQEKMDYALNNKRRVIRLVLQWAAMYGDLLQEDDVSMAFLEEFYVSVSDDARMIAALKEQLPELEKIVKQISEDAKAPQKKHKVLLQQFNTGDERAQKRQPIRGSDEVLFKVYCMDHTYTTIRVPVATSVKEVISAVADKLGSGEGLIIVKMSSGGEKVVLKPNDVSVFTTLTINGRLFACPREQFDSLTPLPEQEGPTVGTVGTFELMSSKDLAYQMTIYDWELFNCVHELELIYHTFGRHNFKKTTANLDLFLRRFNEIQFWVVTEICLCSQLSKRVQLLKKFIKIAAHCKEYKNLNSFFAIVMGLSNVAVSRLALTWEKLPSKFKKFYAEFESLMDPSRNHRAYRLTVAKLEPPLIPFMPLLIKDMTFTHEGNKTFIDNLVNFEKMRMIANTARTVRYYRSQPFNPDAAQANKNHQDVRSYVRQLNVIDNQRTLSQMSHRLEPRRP
For assay [15] the target is unchanged. Nature of the assay: Confirmatory qHTS for antagonist of cAMP-regulated guanine nucleotide exchange factor 4 (EPAC2) (AID 1645885). Further: nearly all actives have a fitted effect of over 25% in size. Further: potency means the concentration at half of the fitted maximal effect. The conditions noted are these: EPAC2 Rap1B-BODIPY-GDP exchange fluorescence, biochemical; series mostly up to 114 µM.
Assay [16] concerns the target Cytochrome P450 1A2 (Homo sapiens) (UniProt P05177). Nature of the assay: p450-cyp1a2 (AID 410; calls by dose curve; further: potency means the concentration at half of the fitted maximal effect). Particulars: recombinant CYP1A2, luciferin-ME demethylation, luminescence; series mostly up to 57 µM. The method in brief:
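20nM CYP1A2, 100uM Luciferin-ME (=Km), 100mM KPO4; cpd 10 min RT; +NADPH regen, 60 min RT; stop/detect 20 min; luminescence. Normalized to furafylline 57 uM = full inhibition.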

For assay [17], the target named is 3',5'-cyclic-AMP phosphodiesterase 4B (Homo sapiens) (UniProt Q07343). Nature of the assay: qHTS Assay for Inhibitors of PDE-IV (AID 607; active means well fitted activation curve with a large enough effect in the main read-out, with a control signal flat, not every such curve was filed as active; further: % of control where 0% means no effect). Particulars: HEK293 ACTOne CNG channel cells, membrane potential fluorescence; series mostly up to 22.9 µM. In a few lines:
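HEK293 ACTOne cells with CNG channel (1000/well), endogenous PDE4; membrane potential dye, compounds up to 22.9 uM final. Fluorescence Ex 535/Em 590; RO 20-1724 (100 uM final) as reference.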

Assay [18] deals with Cytochrome P450 3A4 (Homo sapiens) (UniProt P08684). Nature of the assay: qHTS Assay for Inhibitors and Substrates of Cytochrome P450 3A4 (AID 884). Further: potency means the concentration at half of the fitted maximal effect; nearly all actives have a fitted effect of over 50% in size. The conditions noted are these: recombinant CYP3A4, Luciferin-PPXE luminescence; series mostly up to 57.1 µM. In a few lines:
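Luminescent readout of luciferin produced by CYP3A4 (20 nM) dealkylation of Luciferin-PPXE, 25 uM (its KM). NADPH-driven reaction ran 60 min at RT after 10 min compound preincubation; data scaled to 57 uM ketoconazole as 100% inhibition.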

Assay [19] has the same target. Nature of the assay: qHTS Assay for Activators of Cytochrome P450 3A4 (AID 885). Further: nearly all actives have a fitted effect of over 65% in size. Particulars: recombinant CYP3A4, Luciferin-PPXE luminescence, 60 min; series mostly up to 57.1 µM. In a few lines:
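Human CYP3A4 dealkylates Luciferin-PPXE to luciferin, which luciferase detection converts to light. Substrate was at its KM (25uM), buffer 200mM KPO4, reaction 60 min at RT.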

Assay [20] has as its target Rap guanine nucleotide exchange factor 3 (Homo sapiens) (UniProt O95398). Nature of the assay: Confirmatory qHTS for antagonist of cAMP-regulated guanine nucleotide exchange factor 3 (EPAC1) (AID 1645880).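 Further: plate controls were DMSO only for no effect and full effect of the ATA control for full effect; nearly all actives have a fitted effect of over 55% in size.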 The conditions noted are these: EPAC1 Rap1B-BODIPY-GDP exchange, fluorescence; series mostly up to 115 µM. In a few lines: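 Released BODIPY-GDP fluoresces less than Rap1-bound BODIPY-GDP; the signal is followed at 480/540 nm at 5-min intervals over 30 min, after 5 min at room temperature. Reactions contain 100 nM EPAC1, 250 nM RAP1B-BODIPY-GDP and 50 uM GDP; results are normalized to ATA and DMSO.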

Setting [21] is: measured here: cell count channel max response.
Setting [22] is: measured here: lipid channel max response.

Sequence of Lysosomal acid glucosylceramidase (Homo sapiens) (P04062 whole entry, looked up): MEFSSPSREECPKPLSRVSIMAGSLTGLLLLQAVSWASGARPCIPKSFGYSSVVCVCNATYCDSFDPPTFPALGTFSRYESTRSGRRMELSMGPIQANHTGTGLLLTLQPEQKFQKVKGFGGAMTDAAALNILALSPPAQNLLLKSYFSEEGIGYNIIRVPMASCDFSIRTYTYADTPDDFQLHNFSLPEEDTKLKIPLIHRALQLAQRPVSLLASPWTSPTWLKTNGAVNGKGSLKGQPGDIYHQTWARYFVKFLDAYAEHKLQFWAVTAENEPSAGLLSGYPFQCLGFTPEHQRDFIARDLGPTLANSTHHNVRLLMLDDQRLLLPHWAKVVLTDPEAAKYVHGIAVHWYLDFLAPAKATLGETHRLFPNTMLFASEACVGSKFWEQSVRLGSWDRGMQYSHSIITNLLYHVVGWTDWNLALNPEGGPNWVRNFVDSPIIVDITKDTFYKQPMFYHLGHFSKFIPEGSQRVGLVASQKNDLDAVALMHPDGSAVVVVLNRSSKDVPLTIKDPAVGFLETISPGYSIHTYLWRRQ
Sequence of Cytochrome P450 3A4 (Homo sapiens) (P08684 whole entry, looked up): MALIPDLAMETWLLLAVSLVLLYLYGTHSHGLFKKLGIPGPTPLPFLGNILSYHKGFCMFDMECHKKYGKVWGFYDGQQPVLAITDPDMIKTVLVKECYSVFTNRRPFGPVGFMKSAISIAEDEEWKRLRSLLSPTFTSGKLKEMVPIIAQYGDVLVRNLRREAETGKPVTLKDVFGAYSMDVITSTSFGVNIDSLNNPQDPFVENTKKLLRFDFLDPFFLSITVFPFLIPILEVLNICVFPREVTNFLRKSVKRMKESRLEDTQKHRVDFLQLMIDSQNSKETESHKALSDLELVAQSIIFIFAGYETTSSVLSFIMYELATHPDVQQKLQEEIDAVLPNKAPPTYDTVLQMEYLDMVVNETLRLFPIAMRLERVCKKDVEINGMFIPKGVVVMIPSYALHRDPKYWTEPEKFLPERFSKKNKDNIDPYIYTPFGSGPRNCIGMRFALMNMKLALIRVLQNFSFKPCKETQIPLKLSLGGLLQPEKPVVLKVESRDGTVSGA
Sequence of Cytochrome P450 1A2 (Homo sapiens) (P05177 whole entry, looked up): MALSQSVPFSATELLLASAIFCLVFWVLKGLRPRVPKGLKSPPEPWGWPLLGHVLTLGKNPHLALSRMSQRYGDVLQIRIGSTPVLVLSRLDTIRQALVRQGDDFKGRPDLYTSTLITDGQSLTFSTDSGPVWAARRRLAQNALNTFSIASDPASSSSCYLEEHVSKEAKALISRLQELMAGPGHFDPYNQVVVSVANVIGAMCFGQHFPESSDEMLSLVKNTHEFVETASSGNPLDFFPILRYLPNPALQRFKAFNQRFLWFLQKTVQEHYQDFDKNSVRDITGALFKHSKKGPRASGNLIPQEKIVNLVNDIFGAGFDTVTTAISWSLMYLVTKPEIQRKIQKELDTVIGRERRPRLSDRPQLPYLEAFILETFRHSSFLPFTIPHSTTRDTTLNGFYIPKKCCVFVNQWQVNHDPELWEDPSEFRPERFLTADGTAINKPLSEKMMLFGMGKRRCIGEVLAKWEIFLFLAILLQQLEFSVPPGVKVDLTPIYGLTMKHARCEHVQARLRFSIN

In the case of `Cc1ccccc1-c1ccc2ncnc(N(C)Cc3ccco3)c2c1`, the Potency in assay [1] is > 11.4 µM (inactive); in assay [5] it was > 46 µM (inactive); in assay [6], > 46 µM (inactive); in [9] it was 14.1 µM (active); in assay [10], 14.1 µM (active); in assay [11] it was 12.6 µM (active). For the same compound, the Potency in [15] was 31.2 µM (active). Besides, the activity change, negative = inhibition was -8.93% (inactive) in assay [2], -28.4% (inactive) in [3] and 2.17% (inactive) in assay [8]. Besides, the activity, negative = inhibition in assay [4] is -13.4% (inactive). Moreover, the Potency result in assay [7], in [12], in [13] and in assay [14] was “inactive” each time. Moreover, the figures for the max response in [8] (setting [21]) and in [8] (setting [22]) were 20.6% and 23.2%, respectively.

In the case of `COc1ccc(-c2nc3cnc(Nc4cccc(OC)c4)nc3n(CCC#N)c2=O)cc1`, the Potency in [1] is > 11.4 µM (inactive); in [16] it was 6.31 µM (active); in assay [5] it was > 9.22 µM (inactive); in assay [6] it was > 46 µM (inactive); in assay [18], 3.98 µM (active); in [13], 70.6 µM (active). In assay [14], the Potency is 70.6 µM (active). The activity change, negative = inhibition in [3] was -19.2% (inactive); in [8] it was -18.1% (inactive). In assay [4], the activity, negative = inhibition is -10% (inactive). Further, the Potency entry in [7], in [17], in assay [19], in [20] and in [15] was “inactive” throughout. Moreover, the max response in assay [8] (setting [21]) is 16.5%; in assay [8] (setting [22]), -2.36%.
